Source: PubChem BioAssay
Active and inactive are the calls of the source.

Experiments:
[1] = system: PRMT1 (protein arginine N-methyltransferase 1); assay: small molecules binding arginine methyltransferase PRMT1 – biochemical, small-molecule microarray, 635 nm fluorescence, primary screen (AID 1088); conditions: higher = more signal;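 further: binding of Prmt1 protein to compounds spotted on small-molecule microarray slides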
[2] = growth effects on S. cerevisiae YJM789 – YJM789 clinical isolate, OD600, 24 h, basal, primary screen (AID 1089); conditions: higher = more signal, called active from +8 up or from −8 down;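 further: growth of clinical yeast isolate S. cerevisiae YJM 789 seeded 1000 cells per well; test concentration not given here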
[3] = S. pombe growth modifiers, basal conditions – strain 972, OD600, 24 h, no modulator, primary screen (AID 1090);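 further: basal condition with compound alone and no growth modifier present; test concentration not given here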; conditions: S. pombe 972 growth, higher = more signal, called active from +8 up or from −8 down
[4] = budding yeast growth modifiers under rapamycin – strain BY4716, OD600, 96 h, primary screen (AID 1091); further: test concentration not given here; conditions: S. cerevisiae BY4716 + rapamycin, higher = more signal, called active from +8 up or from −8 down
[5] = molecular target: Torsin-1A-interacting protein 2 (Homo sapiens) (UniProt Q8NFQ8); assay: small molecules binding lysate-expressed LULL1 – cell lysate, human LULL1 lysate, 635/667 nm fluorescence, primary screen (AID 1092); conditions: small-molecule microarray, hLULL1 lysate binding, 635 nm fluorescence; higher = more signal;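 further: probe is lysate of COS7 cells overexpressing human LULL1; score merges per-feature 667 nm fluorescence with signal-to-noise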
[6] = optical density change of DRC41 E. coli – strain DRC41, OD650, 24 h, E. coli filamentation project, primary screen (AID 1093);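 further: MC1000 strain lacking acrAB efflux and sulA so SOS filamentation is blocked; test concentration not given here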; conditions: E. coli DRC41 growth, higher = more signal, called active from +8 up or from −8 down
[7] = probe aLefty2 binding to arrayed compounds – biochemical, biotinylated probe, 635/667 nm fluorescence, primary screen (AID 1094); conditions: small-molecule microarray, higher = more signal;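 further: score merges spot fluorescence near 667 nm with spot signal-to-noise ratio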
[8] = system: Noggin (protein binding on small-molecule microarray); assay: small molecules binding Noggin protein – biochemical, 635/667 nm fluorescence, primary screen (AID 1095); conditions: 635 nm fluorescence, higher = more signal;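 further: score merges 667 nm feature fluorescence with signal to noise over triplicate slides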
[9] = molecular target: Neurogenic locus notch homolog protein 3 (Homo sapiens) (UniProt Q9UM47); assay: small molecules binding NOTCH3 protein – biochemical, 635/667 nm fluorescence, primary screen (AID 1096); conditions: small-molecule microarray, 635 nm fluorescence, higher = more signal
[10] = probe aEGFR binding to arrayed compounds – biochemical, biotinylated probe, 635/667 nm fluorescence, primary screen (AID 1097); conditions: small-molecule microarray, higher = more signal;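 further: probe is a biotinylated anti-EGFR antibody binding compounds printed on slides; score combines fluorescence near 667 nm and signal to noise of each spot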
[11] = system: Plasmodium falciparum Sir2 (PF13_0152, Sir2A); assay: Plasmodium falciparum Sir2A binding compounds – biochemical, small-molecule microarray, 635 nm fluorescence, primary screen (AID 1098); conditions: fluorescence 635 nm, higher = more signal;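 further: score merges spot fluorescence intensity with its signal-to-noise ratio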
[12] = probe aDKK1 binding to arrayed compounds – biochemical, biotinylated probe, 635/667 nm fluorescence, primary screen (AID 1099); conditions: small-molecule microarray, higher = more signal;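 further: score merges 667nm spot fluorescence with signal to noise across triplicate slides; reference of the scale not given here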
[13] = probe aCHRDL2 binding to arrayed compounds – biochemical, biotinylated probe, 635/667 nm fluorescence, primary screen (AID 1100); conditions: small-molecule microarray, higher = more signal
[14] = change in splice reporter luminescence, either direction, cell-based, HEK293, spliceosome inhibition project, primary screen (AID 1101); conditions: HEK293 splicing luciferase reporter, 24 h, higher = more signal, called active from +8 up or from −8 down;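 further: HEK293 cells carrying a splicing-competent luciferase reporter gene; test concentration not given here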
[15] = molecular target: Fibroblast growth factor 10 (Homo sapiens) (UniProt O15520); assay: compounds binding fibroblast growth factor 10 – biochemical, small-molecule microarray, 635 nm fluorescence, primary screen (AID 1102); conditions: FGF10 binding, fluorescence 635 nm, higher = more signal
[16] = system: glycogen synthase kinase-3 (GSK3A per assay name; protocol says GSK3B); assay: compounds binding glycogen synthase kinase-3 – biochemical, small-molecule microarray, 635 nm fluorescence, GSK3A, primary screen (AID 1103); conditions: fluorescence 635 nm, higher = more signal; further: the record names both GSK3A and GSK3B
[17] = molecular target: Epidermal growth factor receptor (Homo sapiens) (UniProt P00533); assay: compounds binding epidermal growth factor receptor – biochemical, small-molecule microarray, 635 nm fluorescence, primary screen (AID 1104); conditions: EGFR binding, higher = more signal;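 further: score merges 667 nm emission intensity with spot signal to noise over triplicate slides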
[18] = molecular target: Follistatin-related protein 3 (Homo sapiens) (UniProt O95633); assay: compounds binding follistatin-related protein 3 – biochemical, small-molecule microarray, 635 nm fluorescence, primary screen (AID 1105); conditions: FSTL3 binding, higher = more signal;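 further: score merges emission near 667 nm and signal to noise per printed spot across three slides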
[19] = molecular target: Dickkopf-related protein 1 (Homo sapiens) (UniProt O94907); assay: small molecules binding DKK1 protein – biochemical, small-molecule microarray, 635 nm fluorescence scan, primary screen (AID 1106); conditions: higher = more signal;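 further: score merges emission near 667 nm with signal to noise over three replicate slides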
[20] = system: Inhibin beta A chain (activin A); assay: small molecules binding activin A – biochemical, small-molecule microarray, 635 nm fluorescence scan, primary screen (AID 1107); conditions: INHBA, higher = more signal;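 further: mouse activin A protein probed at 4.33 µg/mL on printed slides; score merges bound-protein fluorescence near 667 nm with spot signal-to-noise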

Sequence of Fibroblast growth factor 10 (Homo sapiens) (O15520 whole entry, looked up): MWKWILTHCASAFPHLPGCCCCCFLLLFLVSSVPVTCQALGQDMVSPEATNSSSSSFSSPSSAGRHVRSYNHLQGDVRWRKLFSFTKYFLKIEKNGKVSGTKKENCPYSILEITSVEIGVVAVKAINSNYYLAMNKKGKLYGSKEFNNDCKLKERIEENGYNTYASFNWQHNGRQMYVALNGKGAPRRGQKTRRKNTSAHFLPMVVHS
Sequence of Torsin-1A-interacting protein 2 (Homo sapiens) (Q8NFQ8 whole entry, looked up): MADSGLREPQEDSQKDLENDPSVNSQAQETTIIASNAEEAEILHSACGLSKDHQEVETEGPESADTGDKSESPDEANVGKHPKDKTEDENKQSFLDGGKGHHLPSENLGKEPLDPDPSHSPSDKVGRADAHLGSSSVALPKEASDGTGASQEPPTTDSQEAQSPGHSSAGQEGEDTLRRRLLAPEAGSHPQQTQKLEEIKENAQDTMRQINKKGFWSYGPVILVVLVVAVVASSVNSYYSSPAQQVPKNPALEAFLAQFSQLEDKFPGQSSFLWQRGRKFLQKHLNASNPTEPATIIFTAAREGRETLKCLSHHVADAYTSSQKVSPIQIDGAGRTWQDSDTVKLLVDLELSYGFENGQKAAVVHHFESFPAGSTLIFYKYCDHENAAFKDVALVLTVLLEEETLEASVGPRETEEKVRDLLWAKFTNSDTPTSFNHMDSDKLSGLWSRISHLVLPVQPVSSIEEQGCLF
Sequence of Epidermal growth factor receptor (Homo sapiens) (P00533 whole entry, looked up): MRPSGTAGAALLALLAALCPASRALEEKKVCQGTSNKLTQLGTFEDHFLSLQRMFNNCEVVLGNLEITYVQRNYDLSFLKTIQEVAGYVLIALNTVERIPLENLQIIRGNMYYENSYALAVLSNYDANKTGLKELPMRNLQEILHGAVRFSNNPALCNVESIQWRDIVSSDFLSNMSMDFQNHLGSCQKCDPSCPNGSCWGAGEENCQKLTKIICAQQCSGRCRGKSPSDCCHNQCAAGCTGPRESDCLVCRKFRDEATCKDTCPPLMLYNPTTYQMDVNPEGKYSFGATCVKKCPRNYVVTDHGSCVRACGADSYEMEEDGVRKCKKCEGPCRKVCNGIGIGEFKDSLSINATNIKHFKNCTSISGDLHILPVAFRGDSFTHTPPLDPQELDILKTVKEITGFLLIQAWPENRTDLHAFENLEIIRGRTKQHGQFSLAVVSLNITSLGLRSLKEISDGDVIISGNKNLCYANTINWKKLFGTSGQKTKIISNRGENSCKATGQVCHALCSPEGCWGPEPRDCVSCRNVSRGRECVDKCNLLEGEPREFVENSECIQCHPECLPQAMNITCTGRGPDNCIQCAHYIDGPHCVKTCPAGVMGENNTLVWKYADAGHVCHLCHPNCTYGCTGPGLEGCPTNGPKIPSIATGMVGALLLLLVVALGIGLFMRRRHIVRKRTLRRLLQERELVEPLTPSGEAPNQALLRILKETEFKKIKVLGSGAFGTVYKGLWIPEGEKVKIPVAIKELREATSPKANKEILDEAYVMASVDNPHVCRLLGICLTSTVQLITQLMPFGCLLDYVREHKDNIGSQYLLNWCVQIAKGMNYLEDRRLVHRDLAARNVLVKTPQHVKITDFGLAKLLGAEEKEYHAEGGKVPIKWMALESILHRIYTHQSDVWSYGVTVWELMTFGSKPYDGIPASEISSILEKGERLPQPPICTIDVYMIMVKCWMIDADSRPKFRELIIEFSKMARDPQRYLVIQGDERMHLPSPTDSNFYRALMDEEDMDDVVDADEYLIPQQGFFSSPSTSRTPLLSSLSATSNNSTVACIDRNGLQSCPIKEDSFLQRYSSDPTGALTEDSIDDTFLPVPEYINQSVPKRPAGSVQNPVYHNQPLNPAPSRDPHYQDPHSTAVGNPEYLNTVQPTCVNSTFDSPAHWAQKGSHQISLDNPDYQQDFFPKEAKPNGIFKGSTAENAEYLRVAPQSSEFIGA
Sequence of Dickkopf-related protein 1 (Homo sapiens) (O94907 whole entry, looked up): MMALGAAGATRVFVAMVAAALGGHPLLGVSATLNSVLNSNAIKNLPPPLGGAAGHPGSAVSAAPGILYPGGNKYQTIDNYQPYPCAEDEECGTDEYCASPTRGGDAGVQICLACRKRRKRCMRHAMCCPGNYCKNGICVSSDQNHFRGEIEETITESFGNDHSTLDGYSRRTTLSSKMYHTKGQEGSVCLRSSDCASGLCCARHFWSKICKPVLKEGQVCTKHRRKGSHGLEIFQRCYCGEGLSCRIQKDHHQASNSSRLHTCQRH
Sequence of Neurogenic locus notch homolog protein 3 (Homo sapiens) (Q9UM47 whole entry, looked up): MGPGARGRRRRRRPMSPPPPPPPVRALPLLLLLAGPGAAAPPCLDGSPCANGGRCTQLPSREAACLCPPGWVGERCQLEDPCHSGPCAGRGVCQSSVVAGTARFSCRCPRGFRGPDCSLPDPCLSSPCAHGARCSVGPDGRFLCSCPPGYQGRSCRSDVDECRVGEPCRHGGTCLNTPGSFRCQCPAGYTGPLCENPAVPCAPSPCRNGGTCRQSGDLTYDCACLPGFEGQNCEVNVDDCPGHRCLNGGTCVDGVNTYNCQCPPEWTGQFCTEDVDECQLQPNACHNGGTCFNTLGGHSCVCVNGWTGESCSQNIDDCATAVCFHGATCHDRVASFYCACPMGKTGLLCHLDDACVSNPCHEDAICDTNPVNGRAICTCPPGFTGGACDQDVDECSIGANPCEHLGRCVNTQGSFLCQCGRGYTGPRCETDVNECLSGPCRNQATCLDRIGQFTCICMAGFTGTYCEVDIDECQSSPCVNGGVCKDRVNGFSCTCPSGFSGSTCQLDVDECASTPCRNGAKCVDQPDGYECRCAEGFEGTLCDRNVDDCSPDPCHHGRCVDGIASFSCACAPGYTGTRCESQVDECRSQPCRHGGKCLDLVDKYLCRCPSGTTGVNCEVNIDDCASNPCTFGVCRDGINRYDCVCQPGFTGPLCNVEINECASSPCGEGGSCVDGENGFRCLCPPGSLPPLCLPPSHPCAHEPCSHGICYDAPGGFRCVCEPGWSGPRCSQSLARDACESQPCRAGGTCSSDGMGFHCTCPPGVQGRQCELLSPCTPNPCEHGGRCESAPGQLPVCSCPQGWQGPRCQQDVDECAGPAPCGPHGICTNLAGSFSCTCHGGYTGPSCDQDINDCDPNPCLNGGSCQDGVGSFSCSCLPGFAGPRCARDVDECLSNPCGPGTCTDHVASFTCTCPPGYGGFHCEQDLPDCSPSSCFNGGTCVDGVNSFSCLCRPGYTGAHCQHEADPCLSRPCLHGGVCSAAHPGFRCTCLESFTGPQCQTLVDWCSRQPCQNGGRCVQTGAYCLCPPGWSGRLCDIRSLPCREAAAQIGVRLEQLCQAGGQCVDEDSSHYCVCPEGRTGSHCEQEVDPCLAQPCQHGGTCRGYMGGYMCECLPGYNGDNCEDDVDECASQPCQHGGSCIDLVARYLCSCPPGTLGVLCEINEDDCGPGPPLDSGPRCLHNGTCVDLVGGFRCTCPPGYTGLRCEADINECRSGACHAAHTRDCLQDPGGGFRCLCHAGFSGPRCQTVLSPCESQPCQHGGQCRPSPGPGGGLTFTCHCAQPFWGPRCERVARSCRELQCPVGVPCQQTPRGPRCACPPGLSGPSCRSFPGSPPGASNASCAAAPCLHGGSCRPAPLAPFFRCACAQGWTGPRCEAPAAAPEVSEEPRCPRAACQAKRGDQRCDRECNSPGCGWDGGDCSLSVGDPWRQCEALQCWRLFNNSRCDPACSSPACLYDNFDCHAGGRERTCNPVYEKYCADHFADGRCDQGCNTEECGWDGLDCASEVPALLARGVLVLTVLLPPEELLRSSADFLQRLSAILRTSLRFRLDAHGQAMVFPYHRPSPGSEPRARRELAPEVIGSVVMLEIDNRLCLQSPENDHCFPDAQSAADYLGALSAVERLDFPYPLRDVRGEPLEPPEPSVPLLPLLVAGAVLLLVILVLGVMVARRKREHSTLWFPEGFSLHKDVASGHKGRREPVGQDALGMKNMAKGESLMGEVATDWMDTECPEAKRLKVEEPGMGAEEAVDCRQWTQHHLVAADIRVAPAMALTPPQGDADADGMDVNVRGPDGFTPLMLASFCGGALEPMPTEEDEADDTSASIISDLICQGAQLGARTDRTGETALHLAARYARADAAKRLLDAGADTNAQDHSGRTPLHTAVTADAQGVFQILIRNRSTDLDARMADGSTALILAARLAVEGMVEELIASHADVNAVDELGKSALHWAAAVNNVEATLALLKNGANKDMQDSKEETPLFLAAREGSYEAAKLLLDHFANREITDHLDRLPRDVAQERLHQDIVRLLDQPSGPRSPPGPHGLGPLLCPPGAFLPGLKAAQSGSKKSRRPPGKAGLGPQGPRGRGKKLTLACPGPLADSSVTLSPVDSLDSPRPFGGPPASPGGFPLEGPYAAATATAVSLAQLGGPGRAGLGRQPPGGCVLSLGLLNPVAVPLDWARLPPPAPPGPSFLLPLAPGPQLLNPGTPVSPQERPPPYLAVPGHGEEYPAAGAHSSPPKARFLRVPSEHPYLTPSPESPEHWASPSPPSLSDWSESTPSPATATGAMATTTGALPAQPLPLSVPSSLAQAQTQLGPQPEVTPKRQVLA
Sequence of Follistatin-related protein 3 (Homo sapiens) (O95633 whole entry, looked up): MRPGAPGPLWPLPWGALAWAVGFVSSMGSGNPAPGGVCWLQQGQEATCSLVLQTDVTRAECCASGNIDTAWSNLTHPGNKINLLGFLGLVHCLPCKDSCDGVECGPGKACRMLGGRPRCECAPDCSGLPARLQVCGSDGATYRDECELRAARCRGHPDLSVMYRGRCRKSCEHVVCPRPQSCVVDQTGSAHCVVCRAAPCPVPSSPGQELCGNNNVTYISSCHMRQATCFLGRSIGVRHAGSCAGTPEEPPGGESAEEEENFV

| Compound | composite z-score [1] | z-score [2] | z-score [3] | z-score [4] | composite z-score [5] | z-score [6] | composite z-score [7] | composite z-score [8] | composite z-score [9] | composite z-score [10] | composite z-score [11] | composite z-score [12] | composite z-score [13] | z-score [14] | composite z-score [15] | composite z-score [16] | composite z-score [17] | composite z-score [18] | composite z-score [19] | composite z-score [20] |
| --- | --- | --- | --- | --- | --- | --- | --- | --- | --- | --- | --- | --- | --- | --- | --- | --- | --- | --- | --- | --- |
| O=C1c2ccccc2[C@](Cc2ccccc2I)(C(=O)O)[C@H](c2ccc(CO)cc2)N1Cc1ccccc1 | 1.55 | -2.23 (inactive) | -0.912 (inactive) | -1.22 (inactive) | 2.5 | 0.66 (inactive) | 0.0299 | -0.57 | -0.0277 | -0.027 | 1.39 | 0.486 | 0.736 | 0.188 (inactive) | -0.011 | -0.0481 | -0.964 | -0.509 | -0.69 | -0.309 |
| COCCOC(=O)N1C(=O)[C@@]2(c3cc(C#Cc4ccc(OC)cc4)ccc31)[C@H](C(=O)Nc1nc3ccccc3s1)[C@H]1C(=O)O[C@H](c3ccccc3)[C@H](c3ccccc3)N1[C@@H]2c1ccccc1OCCO | 1.58 | 0.455 (inactive) | 0.318 (inactive) | 1.62 (inactive) | 1.55 | 1.86 (inactive) | -0.179 | 1.06 | 1.13 | -0.0531 | 0.655 | -0.0582 | -0.149 | -2.03 (inactive) | 0.517 | 0.731 | 0.29 | 0.909 | 0.534 | 0.629 |
| O=C(NCC(F)(F)F)[C@@H]1c2ccccc2C(=O)N(CC23CC4CC(CC(C4)C2)C3)[C@H]1c1ccc(CO)cc1 | 1.54 | -3.48 (inactive) | -1.94 (inactive) | -1.47 (inactive) | 1.81 | 1.37 (inactive) | -0.129 | 1.14 | 1.1 | -0.0902 | 0.586 | -0.0677 | -0.217 | -1.32 (inactive) | 0.75 | 0.804 | 0.169 | 0.858 | 0.26 | 0.47 |
| NC(=O)N1C(=O)C2C(C1=O)C1C=C(CCCO)C2C(c2ccc(CN3CCCC3)cc2)N1Cc1cccc(OC(F)(F)F)c1 (stereo not given) | 1.33 | -1.11 (inactive) | -2.67 (inactive) | -2.1 (inactive) | 1.28 | 0.489 (inactive) | 0.0472 | 0.623 | 0.0057 | -0.0286 | 0.488 | 0.084 | 0.263 | -0.443 (inactive) | 0.374 | 0.686 | 0.634 | 0.719 | 0.723 | 1.59 |
| CC(C)C[C@@H]1NC(=O)C([C@@H](C)OCc2ccccc2)NC(=O)[C@@]23C(=O)N[C@@H](Cc4ccccc4)C2[C@H](C)[C@@]2(C)O[C@H]2C3/C=C/CC/C=C/CNC1=O (stereo not given in full) | 1.55 | -0.404 (inactive) | -1.07 (inactive) | -1.28 (inactive) | 1.82 | 0.957 (inactive) | -0.129 | 1.18 | 0.767 | -0.0512 | 1.38 | -0.309 | -0.475 | -1.62 (inactive) | 0.699 | 0.517 | 0.432 | 0.721 | 0.445 | 1.13 |
| COc1ccc([Si](C)(C)[C@H]2[C@H](CCn3cc([C@H](O)c4ccccc4)nn3)O[C@@]3(C(=O)N(C)c4c(Br)cc(C)cc43)[C@@H]2C)cc1 | 0.661 | 0.31 (inactive) | 0.467 (inactive) | 1.34 (inactive) | -0.168 | 0.832 (inactive) | -0.138 | 1.96 | -0.615 | -0.179 | -0.34 | -0.189 | 0.387 | -0.923 (inactive) | 0.574 | 0.0322 | -0.597 | -0.499 | 0.335 | 0.227 |
| O=C1OCCC=C[C@H]2OC34C=CCN(c5ccc(Cl)cc5)C(=O)[C@H]3N(CCO)C(=O)[C@@H]4C12 (stereo not given in full) | -0.502 | -0.237 (inactive) | -0.335 (inactive) | -0.253 (inactive) | -0.241 | 0.474 (inactive) | -0.121 | -0.545 | -0.0792 | -0.194 | -0.358 | -0.208 | 0.266 | -0.343 (inactive) | -0.45 | -0.695 | -0.723 | -0.683 | -0.568 | -1.16 |
| COCCOC(=O)N1C(=O)[C@@]2(c3cc(C#CC4(O)CCCCCC4)ccc31)[C@H](C(=O)NC[C@H](O)c1ccccc1)[C@H]1C(=O)O[C@H](c3ccccc3)[C@H](c3ccccc3)N1[C@@H]2c1ccc(O)cc1 | 1.48 | 0.295 (inactive) | 0.956 (inactive) | 0.927 (inactive) | 2.49 | 1.43 (inactive) | -0.0289 | 0.3 | 0.871 | -0.0703 | 1.36 | 0.203 | 0.316 | 0.209 (inactive) | 0.779 | 1.29 | -0.0406 | 0.334 | -0.0026 | 0.386 |
| COc1ccc([Si](C)(C)[C@@H]2[C@@H](CCO)O[C@]3(C(=O)N(Cc4ccccc4)c4ccc(N5C(=O)c6ccccc6Oc6ccccc65)cc43)[C@H]2C)cc1 | 0.182 | 1.32 (inactive) | 0.381 (inactive) | 8.27 (active) | 1.21 | 1.13 (inactive) | -0.136 | 0.245 | 0.057 | -0.19 | 0.0104 | -0.171 | 0.462 | -1.28 (inactive) | -0.673 | -1.02 | -1.04 | -0.398 | -0.328 | -0.0458 |
| COCC1=C([C@H](O)CCc2ccccc2)[C@H](CO)n2c(=O)n(-c3ccccc3)c(=O)n2C1 | -0.872 | -1.47 (inactive) | -1.41 (inactive) | -0.259 (inactive) | -0.728 | 2.86 (inactive) | -0.0146 | -0.0338 | -0.907 | -0.253 | -0.285 | -0.412 | -0.39 | -1.12 (inactive) | -0.187 | -0.295 | 0.445 | -0.41 | 0.353 | 0.785 |
| COC(=O)[C@@H]1N=C(c2ccc(OCCCO)cc2)O[C@@H]1c1ccccc1CN=[N+]=[N-] | 1.01 | 0.23 (inactive) | -0.956 (inactive) | -1.14 (inactive) | 1.74 | 1.05 (inactive) | 0.109 | -0.0395 | 0.327 | -0.0802 | -0.418 | 0.502 | 1.2 | 0.0193 (inactive) | -0.648 | -1.01 | -0.428 | -0.547 | -1.36 | 0.778 |
| C=CC[C@@]12N=C(c3ccc(OCCCO)cc3)O[C@@H]1c1ccccc1N(Cc1ccccc1)C2=O | 1.54 | -0.965 (inactive) | -1.53 (inactive) | 1.86 (inactive) | 3.14 | 1.12 (inactive) | 0.145 | 1.72 | 1.08 | 0.0631 | 1.55 | 1.36 | 1.08 | -1.37 (inactive) | 1.26 | 1.34 | 0.657 | 1.48 | 0.904 | 1.12 |
| CC#CCO[Si](C#CCCCCCC)(C(C)C)C(C)C | 0.276 | 0.176 (inactive) | -19.1 (active) | -1.61 (inactive) | 0.373 | -0.0013 (inactive) | 0.137 | -2.8 | -1.16 | -0.466 | 1.5 | -0.32 | 1.21 | 0.176 (inactive) | -2.46 | -0.719 | -2.07 | -2.09 | -3.48 | -2.74 |
